In the library only some 2.8% were active in any assay of this set; here they are far more common.
CF NFkB block: inhibitors of cystic fibrosis induced NF-kB | KKLEB NF-kB-GFP reporter, PAF-induced, GFP fluorescence overnight | 0.86% of 360,000 active | inhibition, % at 5 µM | AID 588850;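 active = at least 50% inhibition at 5 µM, scaled per plate between neutral and stimulator controls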;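 also: PAF is a Pseudomonas aeruginosa culture filtrate used as stimulus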
Shn3 3UTR inh: Schnurri-3 reporter inhibition in Clone20 osteoblasts | Clone20 osteoblast Shn3 3'UTR firefly luciferase, 24 h | inhibition, % at 12.5 µM | 0.52% of 360,000 active | AID 588674;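 active = mean inhibition of at least 75% with every replicate also reaching 75%; inconclusive = mean inhibition at least 75% but some replicate below; inactive = mean inhibition below 75%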
HIF-2a inh: HIF-2a inhibition; 786-0 RCC cells HIF-2a reporter, luciferase luminescence, overnight; inhibition, % at 18.8 µM; 0.72% of 360,000 active; AID 624352;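 active = inhibition of the luminescence signal of 40% or more relative to plate controls, in a single-dose primary screen at 18.75 µM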
KKLEB cytotox: CF airway cell cytotoxicity counter-screen; AID 602141; 0.36% of 360,000 active; KKLEB CF airway cells viability, ATPlite luminescence, overnight; stronger effect = lower value; cells stimulated with P. aeruginosa culture filtrate; activity change (cytotoxicity), % at 5 µM;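 active = corrected activity change at or below -50% at 5 µM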
MITF TRPM1 inh: MITF TRPM1 promoter inhibition in SK-MEL-5 cells; 0.83% of 330,000 active; SK-MEL-5 TRPM1 promoter luciferase, 24 h; AID 488899; inhibition, % at 12.5 µM;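 active = mean inhibition across replicates of 60% or more, whatever share of single replicates reaches that level; inconclusive = some that reach 60%, reason not given; inactive = mean inhibition across replicates below 60%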
Peg3 promoter: reduces Peg3 promoter-driven luciferase expression in HeLa. HeLa PEG-Prom luciferase reporter, luminescence, overnight. inhibition, % at 20 µM. 1.7% of 360,000 active;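 active = inhibition of at least 50% at 20 µM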
Mdm2-MdmX confirm: Mdm2/MdmX (human) interaction inhibition, confirmed. 99% of 740 active. AID 504601. shares compounds with HIF-2a inh. inhibition, % at 8 µM. SaOS-2 split-luciferase Mdm2/MdmX complementation, luminescence;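 active = mean inhibition of the luminescence signal across two replicates at or above 26 percent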
Target sequence (O15151 whole entry, looked up): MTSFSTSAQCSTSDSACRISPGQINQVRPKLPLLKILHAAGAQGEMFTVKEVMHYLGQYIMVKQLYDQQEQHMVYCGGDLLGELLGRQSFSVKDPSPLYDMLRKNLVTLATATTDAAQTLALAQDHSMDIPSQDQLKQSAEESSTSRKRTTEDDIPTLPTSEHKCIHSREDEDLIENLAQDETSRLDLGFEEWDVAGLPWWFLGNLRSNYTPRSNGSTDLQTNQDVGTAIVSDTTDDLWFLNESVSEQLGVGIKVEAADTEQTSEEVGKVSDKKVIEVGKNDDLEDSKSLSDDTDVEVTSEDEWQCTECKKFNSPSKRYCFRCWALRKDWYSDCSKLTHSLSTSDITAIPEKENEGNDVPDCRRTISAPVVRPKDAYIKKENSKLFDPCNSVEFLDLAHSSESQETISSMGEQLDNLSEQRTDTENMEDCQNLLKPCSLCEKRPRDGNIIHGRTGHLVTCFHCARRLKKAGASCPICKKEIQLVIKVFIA
Target sequence (Q00987 whole entry, looked up): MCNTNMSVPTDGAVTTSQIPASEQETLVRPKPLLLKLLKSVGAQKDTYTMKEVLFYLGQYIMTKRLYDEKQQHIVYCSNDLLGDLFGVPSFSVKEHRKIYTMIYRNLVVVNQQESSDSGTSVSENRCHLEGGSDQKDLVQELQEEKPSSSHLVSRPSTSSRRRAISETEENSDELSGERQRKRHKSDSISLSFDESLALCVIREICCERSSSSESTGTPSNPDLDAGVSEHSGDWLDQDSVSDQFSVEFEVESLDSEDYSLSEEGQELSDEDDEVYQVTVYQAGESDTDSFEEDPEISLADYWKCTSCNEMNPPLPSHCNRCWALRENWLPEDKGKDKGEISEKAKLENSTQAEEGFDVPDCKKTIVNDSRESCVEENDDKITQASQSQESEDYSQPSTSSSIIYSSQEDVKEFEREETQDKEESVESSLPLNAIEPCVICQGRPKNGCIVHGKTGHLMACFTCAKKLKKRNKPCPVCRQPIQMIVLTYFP
HIF-2a conf: confirmation of HIF-2a inhibitors. 56% of 1,800 active. 786-0 RCC cells, HIF-2a luciferase reporter luminescence, overnight. shares compounds with HIF-2a inh. AID 651580. inhibition, % at 18.8 µM;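 active = mean inhibition across four replicates of at least 40 percent at the single tested concentration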
HIF-1a cs: HIF-1a inhibition counter-screen for HIF-2a hits. shares compounds with HIF-2a inh. MiaPaCa-2 HIF-1a luciferase reporter, desferoxamine, overnight. inhibition, % at 18.8 µM. 72% of 1,800 active;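 active = mean inhibition of the reporter signal across four replicates at the single tested dose of 50% or more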
Of the large screens only hits and unclear results are named; the others gave an inactive call (follow-up assays come after a bar, where shown).

Cc1ccoc1C(=O)Nc1ccc(CC(=O)O)cc1	HIF-2a inh 88 | HIF-2a conf 94 | HIF-1a cs 51
O=[N+]([O-])c1c(Nc2ccccc2O)cc(N2CCOCC2)c2nonc12	HIF-2a inh 51 (no result: Shn3 3UTR inh) | HIF-2a conf inactive | HIF-1a cs 72
O=C1/C(=C/c2cccnc2)SC(=S)N1N1CCOCC1	none
O=C(O)CCC1(c2ccccc2)NC(=O)NC1=O (stereo not drawn)	HIF-2a inh 44 | HIF-2a conf inactive | HIF-1a cs inactive
CC(C)(C)OC(=O)N[C@@H](Cc1ccccc1)C(=O)N1CCC(C(=O)N[C@@H](Cc2c[nH]c3ccccc23)C(=O)O)CC1	none
CC(C)Cc1nc2oc3c(Cl)ncnc3c2c2c1CCC2	HIF-2a inh 67, MITF TRPM1 inh inconclusive, Peg3 promoter 106 | Mdm2-MdmX confirm 103 | HIF-2a conf 49 | HIF-1a cs 108
CCOC(=O)C1Nc2ccc(C(F)(F)F)cc2C2c3ccccc3CC12 (stereo not drawn)	none | Mdm2-MdmX confirm 66
O=[N+]([O-])c1ccc2cn(-c3ccccc3)nc2c1	none
Cc1ccccc1C(=O)/C(C#N)=N/Nc1c(C)n(C)n(-c2ccccc2)c1=O	none
O=C(CN(Cc1ccccc1)C(=O)CCl)c1cccc(Br)c1	CF NFkB block 61, KKLEB cytotox -67 | Mdm2-MdmX confirm 103
CCc1ccc(-c2cn3nc(C)c(C)nc3n2)cc1	HIF-2a inh 66, MITF TRPM1 inh 77, Peg3 promoter 71 | HIF-2a conf 91 | HIF-1a cs 84
CCN1C/C(=C/c2ccc(OC)c(O)c2)C(=O)/C(=C/c2ccc(OC)c(O)c2)C1	none | Mdm2-MdmX confirm 53
CCOC(=O)C1=CCN(S(=O)(=O)c2ccccc2Br)C1c1cccc(F)c1 (stereo not drawn)	none (no result: MITF TRPM1 inh)
CCC(=O)OCCNc1cc(Sc2nc3ccccc3s2)c2nonc2c1[N+](=O)[O-]	HIF-2a inh 53, Peg3 promoter 99 | HIF-2a conf inactive | HIF-1a cs 61
O=C(O)c1cccc(CSc2nnc(COc3ccccc3)o2)c1	HIF-2a inh 73 | HIF-2a conf 73 | HIF-1a cs inactive
Cc1cccc(CS(=O)(=O)c2ncc(Cl)c(C(=O)Nc3c(C)cccc3C)n2)c1	CF NFkB block 98, HIF-2a inh 47, KKLEB cytotox -66, Peg3 promoter 103 | Mdm2-MdmX confirm 103 | HIF-2a conf 68 | HIF-1a cs 90
CC[C@@H](C)[C@H](CN[C@H](CNC)C(C)C)NC[C@@H](C)c1ccc(CC(C)C)cc1	MITF TRPM1 inh 100, Peg3 promoter 99 | Mdm2-MdmX confirm 103
CC(=O)NC1(C(Cl)(Cl)Cl)Oc2ccccc2O1	HIF-2a inh 47 | HIF-2a conf inactive | HIF-1a cs inactive
CCN1CCN(C(=O)c2ccc(CN(c3ccccc3)S(=O)(=O)c3ccccc3)cc2)CC1	none
CN1C[C@@H]2[C@@H]3C(=O)N(C)C(=O)[C@@H]3[C@](C)(C1=O)N2C(=O)c1ccc(C(F)(F)F)cc1	none
Cc1ccc(C(=O)Cc2cc3ccccc3oc2=O)c(C)c1	none
O=C(O)CCSc1nnc(-c2ccc3c(c2)OCO3)o1	HIF-2a inh 92 | HIF-2a conf 96 | HIF-1a cs 80
CCc1nnc(NC(=O)CSc2ncnc3c2oc2ccccc23)s1	none
NC1=NC(=O)C(c2ccccc2)(c2ccccc2)S1	none
Cc1ccc(COc2ccc(-c3nnco3)cc2)cc1	none
COc1ccc(C(=O)C2CCCN(Cc3cccn3-c3ccc(Cl)cn3)C2)c(OC)c1 (stereo not drawn)	none
S=C1SCN(Cc2cccnc2)CN1Cc1cccnc1	Peg3 promoter 67 | Mdm2-MdmX confirm 98
O=C1[C@H](Cc2ccccc2)NCCCC[C@@H](c2ccco2)N1Cc1ccccc1	none
O=[N+]([O-])c1ccccc1Oc1ccc(S(=O)(=O)N2CCOCC2)cc1	none
CC(C)c1ccc(NC(=O)Nc2nc(C(N)C3CCCCC3)cs2)cc1 (stereo not drawn)	Shn3 3UTR inh 97.4, HIF-2a inh 49.6, Peg3 promoter 94.8 (no result: MITF TRPM1 inh) | HIF-2a conf inactive | HIF-1a cs 105.8
O=S(=O)(C/C(=C/CO)S(=O)(=O)c1ccccc1)c1ccccc1	CF NFkB block 99, Shn3 3UTR inh 94, HIF-2a inh 87, MITF TRPM1 inh 78, Peg3 promoter 95 | Mdm2-MdmX confirm 102 | HIF-2a conf 98 | HIF-1a cs 105
C#CC[N+](C)(C)C(C#Cc1ccccc1)CC=C (stereo not drawn)	none
CCCS(=O)(=O)NC(=O)C1(C)CCN(C(=O)c2nc(C)oc2C)C1 (stereo not drawn)	none (no result: MITF TRPM1 inh)
COC(=O)c1ccc(COc2ccccc2/C=C(\C#N)C(=O)Nc2c(C)cccc2C)cc1	HIF-2a inh 46.1, Peg3 promoter 62.1 | HIF-2a conf 45.1 | HIF-1a cs 81.7
Cc1ccccc1Nc1nnc(SCC(=O)c2c(N)n(C3CC3)c(=O)[nH]c2=O)s1	none
CC(C)N1C(=O)c2ccccc2NC(=O)C1C(=O)NCc1cccc(C(F)(F)F)c1 (stereo not drawn)	none (no result: CF NFkB block, Shn3 3UTR inh, KKLEB cytotox, MITF TRPM1 inh, Peg3 promoter)
CSc1ccc(/C=C/c2ccc3cccc(O)c3n2)cc1	none
COc1cc(/C=C2\COC/C(=C\c3ccc(O)c(OC)c3)C2=O)ccc1O	CF NFkB block 91, HIF-2a inh 93, MITF TRPM1 inh 79, Peg3 promoter 101 (no result: Shn3 3UTR inh) | Mdm2-MdmX confirm 103
CC(C)N1CCc2c(sc(NC(=O)c3ccc4ccccc4c3)c2C(N)=O)C1	none

Screening data: PubChem BioAssay, several laboratories
